According to the supplement of paper PMC10849652:
Of roughly 7,900 targets only a part is listed; those with a hit were picked by preference. About 0.6% of all pairs of compound and target were hits.

What was measured:
Assay in all cases: log2 fold change, soluble protein after heating vs DMSO (PISA); higher = thermal stabilisation; K562 cells, 10 uM, 30 min; active = over 0.2 and 3.5 SD of the protein, either way, in both replicates (recomputed)
[1] = compound: C1=CC=C(C=C1)[C@H](COC2=CC3=C(C=C2)NC(=O)N3)NC(=O)C4=CC=CN(C4=O)CC5=CC(=C(C=C5)F)F
Outline: (§1)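 K562 cells (2×10^6 cells/mL) were treated with 10 μM compound for 30 min, and aliquots were heated for 3 min over 48°C-58°C. Pooled aliquots were extracted in PBS with 0.5% NP-40 at 4°C, and the supernatant after 21,000xg for 90 min was measured by TMTpro 16plex LC-MS/MS with channel sums equalised. Reported thermal stability, relative to control samples and from duplicates, is a log2 fold change.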

[2] = compound: CC1=C(SC2=C1C(=N[C@H](C3=NN=C(N32)C)CC(=O)N)C4=CC=C(C=C4)Cl)C
Outline: as §1

[3] = compound: CC1=C2C(=CC=C1)N=C(N(C2=O)C3=CC=CC=C3C)CN4C=NC5=C(N=CN=C54)N
Outline: as §1

[4] = compound: Cc1sc2c(c1C)C(c1ccc(Cl)cc1)=N[C@@H](CC(=O)OC(C)(C)C)c1nnc(C)n1-2
Outline: as §1

[5] = compound: c1ccc([C@@H]2C[C@H]2NC2CCNCC2)cc1
Outline: as §1

Measured: log2 fold change

PISD (UniProt Q9UG56)
Sequence of UniProt Q9UG56 (Q9UG56 whole entry, looked up): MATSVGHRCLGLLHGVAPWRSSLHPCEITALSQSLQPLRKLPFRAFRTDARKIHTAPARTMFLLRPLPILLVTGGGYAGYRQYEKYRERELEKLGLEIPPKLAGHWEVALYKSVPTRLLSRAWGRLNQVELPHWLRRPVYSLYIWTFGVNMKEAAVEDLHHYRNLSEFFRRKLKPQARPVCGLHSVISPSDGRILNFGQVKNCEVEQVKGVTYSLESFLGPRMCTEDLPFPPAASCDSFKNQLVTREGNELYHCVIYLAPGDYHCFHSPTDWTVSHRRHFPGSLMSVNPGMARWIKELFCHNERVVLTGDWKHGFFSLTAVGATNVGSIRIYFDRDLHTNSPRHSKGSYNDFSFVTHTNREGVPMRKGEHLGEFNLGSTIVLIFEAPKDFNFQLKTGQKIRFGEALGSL
inactive: [1] 0.002 | [2] -0.024 | [3] 0.079 | [4] -0.011 | [5] 0.043

PRIM2 (UniProt P49643)
inactive: [1] -0.07 | [2] 0.063 | [3] 0.189 | [4] 0.014 | [5] -0.092

PRKCA (UniProt P17252)
inactive: [1] -0.035 | [2] 0.124 | [3] 0.14 | [4] 0.002 | [5] -0.038

POM121 (UniProt Q96HA1)
Sequence of UniProt Q96HA1 (Q96HA1 whole entry, looked up): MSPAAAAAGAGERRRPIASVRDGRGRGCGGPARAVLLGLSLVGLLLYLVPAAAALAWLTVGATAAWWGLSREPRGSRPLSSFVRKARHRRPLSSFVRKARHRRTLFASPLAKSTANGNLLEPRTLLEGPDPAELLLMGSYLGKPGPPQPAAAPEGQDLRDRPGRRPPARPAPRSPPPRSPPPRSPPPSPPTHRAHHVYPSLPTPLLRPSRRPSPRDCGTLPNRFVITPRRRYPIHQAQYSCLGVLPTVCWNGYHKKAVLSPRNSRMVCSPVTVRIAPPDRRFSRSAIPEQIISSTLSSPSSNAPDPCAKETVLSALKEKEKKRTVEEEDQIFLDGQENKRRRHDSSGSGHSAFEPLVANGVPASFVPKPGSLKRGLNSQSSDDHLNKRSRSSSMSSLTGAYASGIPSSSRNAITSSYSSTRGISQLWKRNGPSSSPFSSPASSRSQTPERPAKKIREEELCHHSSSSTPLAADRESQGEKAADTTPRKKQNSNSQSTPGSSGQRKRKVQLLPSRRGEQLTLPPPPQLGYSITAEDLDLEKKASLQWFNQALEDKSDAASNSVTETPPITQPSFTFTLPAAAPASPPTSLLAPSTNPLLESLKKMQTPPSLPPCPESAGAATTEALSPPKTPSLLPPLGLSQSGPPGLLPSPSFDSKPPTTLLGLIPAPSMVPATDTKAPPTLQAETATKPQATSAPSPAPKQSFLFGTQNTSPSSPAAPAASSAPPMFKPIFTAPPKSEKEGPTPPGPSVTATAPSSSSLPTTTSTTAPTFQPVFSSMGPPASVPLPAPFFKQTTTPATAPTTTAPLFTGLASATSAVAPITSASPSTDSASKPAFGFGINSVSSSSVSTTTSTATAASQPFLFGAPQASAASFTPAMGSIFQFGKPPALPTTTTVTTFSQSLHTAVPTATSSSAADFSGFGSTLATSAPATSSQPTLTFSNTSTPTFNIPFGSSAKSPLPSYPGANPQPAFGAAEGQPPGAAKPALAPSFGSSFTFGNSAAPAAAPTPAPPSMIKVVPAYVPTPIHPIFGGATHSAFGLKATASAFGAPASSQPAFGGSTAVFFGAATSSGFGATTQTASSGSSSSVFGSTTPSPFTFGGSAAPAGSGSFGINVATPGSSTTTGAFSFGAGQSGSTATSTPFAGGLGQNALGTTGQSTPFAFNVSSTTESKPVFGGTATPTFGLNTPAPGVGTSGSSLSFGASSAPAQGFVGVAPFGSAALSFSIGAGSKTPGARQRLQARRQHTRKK
inactive: [1] 0.023 | [2] -0.033 | [3] 0.026 | [4] 0.054 | [5] -0.002

PCK2 (UniProt Q16822)
inactive: [1] 0.051 | [2] 0.038 | [3] 0.057 | [4] 0.008 | [5] -0.038

PCBP2 isoform 3 (UniProt Q15366)
inactive: [1] -0.051 | [2] 0.016 | [3] 0.055 | [4] -0.029 | [5] 0.005

PDE2A (UniProt O00408)
inactive: [1] 0.079 | [2] 0.08 | [3] 0.16 | [4] -0.024 | [5] 0.065

POLR2K (UniProt P53803)
inactive: [1] 0.053 | [2] 0.06 | [3] 0.046 | [4] 0.032 | [5] -0.056

PRKAB1 (UniProt Q9Y478)
inactive: [1] 0.011 | [2] 0.037 | [3] -0.024 | [4] -0.093 | [5] -0.037

PBK (UniProt Q96KB5)
inactive: [1] -0.06 | [2] 0.016 | [3] 0.067 | [4] 0.023 | [5] -0.016

PPOX (UniProt P50336)
inactive: [1] 0.385 | [2] 0.092 | [3] 0.129 | [4] 0.04 | [5] -0.045

RAB11FIP1 (UniProt Q6WKZ4)
inactive: [1] 0.041 | [2] 0.071 | [3] 0.086 | [4] -0.006 | [5] 0.046

PARP16 isoform 3 (UniProt Q8N5Y8)
inactive: [1] -0.019 | [2] -0.019 | [3] 0.012 | [4] -0.041 | [5] 0.001

PIK3R1 (UniProt P27986)
inactive: [1] -0.059 | [2] 0.019 | [3] 0.138 | [4] 0.005 | [5] -0.027

PFDN1 (UniProt O60925)
inactive: [1] -0.102 | [2] 0.155 | [3] 0.061 | [4] -0.171 | [5] -0.061

PIGG (UniProt Q5H8A4)
inactive: [1] 0.12 | [2] 0.031 | [3] -0.091 | [4] 0.006 | [5] -0.003

PLA2G15 (UniProt Q8NCC3)
inactive: [1] 0.02 | [2] -0.01 | [3] -0.034 | [4] -0.001 | [5] 0

POP1 (UniProt Q99575)
inactive: [1] 0.003 | [2] -0.028 | [3] 0.029 | [4] 0.017 | [5] -0.01

PSMC4 (UniProt P43686)
inactive: [1] 0.022 | [2] -0.117 | [3] -0.022 | [4] 0.006 | [5] 0.001

PIGH (UniProt Q14442)
inactive: [1] 0.044 | [2] 0.064 | [3] 0.144 | [4] -0.046 | [5] -0.024

PURA (UniProt Q00577)
inactive: [1] 0.116 | [2] -0.403 | [3] -0.092 | [4] 0.298 | [5] 0.043

PRCP (UniProt P42785)
inactive: [1] 0.023 | [2] -0.036 | [3] -0.061 | [4] 0.018 | [5] 0.062

PML (UniProt P29590)
inactive: [1] -0.008 | [2] -0.054 | [3] 0.002 | [4] -0.005 | [5] 0.001

POLD3 (UniProt Q15054)
inactive: [1] -0.027 | [2] 0.14 | [3] 0.104 | [4] -0.037 | [5] -0.009

PSMD11 (UniProt O00231)
Sequence of UniProt O00231 (O00231 whole entry, looked up): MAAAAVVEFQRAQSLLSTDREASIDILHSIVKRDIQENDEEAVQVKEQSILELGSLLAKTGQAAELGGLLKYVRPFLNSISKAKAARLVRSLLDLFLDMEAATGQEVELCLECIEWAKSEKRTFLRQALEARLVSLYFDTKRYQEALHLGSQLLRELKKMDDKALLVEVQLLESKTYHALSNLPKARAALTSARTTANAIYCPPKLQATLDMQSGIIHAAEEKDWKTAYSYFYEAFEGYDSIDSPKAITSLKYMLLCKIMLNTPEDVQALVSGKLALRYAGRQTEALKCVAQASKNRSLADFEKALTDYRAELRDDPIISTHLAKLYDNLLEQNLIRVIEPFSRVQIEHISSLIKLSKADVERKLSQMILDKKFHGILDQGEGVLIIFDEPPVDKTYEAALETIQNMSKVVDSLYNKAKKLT
inactive: [1] 0.043 | [2] -0.049 | [3] -0.053 | [4] -0.017 | [5] 0

PDE4DIP isoform 4 (UniProt Q5VU43)
inactive: [1] 0.023 | [2] 0.043 | [3] 0.046 | [4] -0.023 | [5] -0.011

PDCD6 (UniProt O75340)
inactive: [1] -0.024 | [2] 0.057 | [3] 0.107 | [4] -0.052 | [5] 0.003

PIP4K2B (UniProt P78356)
inactive: [1] -0.102 | [2] 0.018 | [3] -0.034 | [4] -0.038 | [5] -0.026

PNPLA8 (UniProt Q9NP80)
Sequence of UniProt Q9NP80 (Q9NP80 whole entry, looked up): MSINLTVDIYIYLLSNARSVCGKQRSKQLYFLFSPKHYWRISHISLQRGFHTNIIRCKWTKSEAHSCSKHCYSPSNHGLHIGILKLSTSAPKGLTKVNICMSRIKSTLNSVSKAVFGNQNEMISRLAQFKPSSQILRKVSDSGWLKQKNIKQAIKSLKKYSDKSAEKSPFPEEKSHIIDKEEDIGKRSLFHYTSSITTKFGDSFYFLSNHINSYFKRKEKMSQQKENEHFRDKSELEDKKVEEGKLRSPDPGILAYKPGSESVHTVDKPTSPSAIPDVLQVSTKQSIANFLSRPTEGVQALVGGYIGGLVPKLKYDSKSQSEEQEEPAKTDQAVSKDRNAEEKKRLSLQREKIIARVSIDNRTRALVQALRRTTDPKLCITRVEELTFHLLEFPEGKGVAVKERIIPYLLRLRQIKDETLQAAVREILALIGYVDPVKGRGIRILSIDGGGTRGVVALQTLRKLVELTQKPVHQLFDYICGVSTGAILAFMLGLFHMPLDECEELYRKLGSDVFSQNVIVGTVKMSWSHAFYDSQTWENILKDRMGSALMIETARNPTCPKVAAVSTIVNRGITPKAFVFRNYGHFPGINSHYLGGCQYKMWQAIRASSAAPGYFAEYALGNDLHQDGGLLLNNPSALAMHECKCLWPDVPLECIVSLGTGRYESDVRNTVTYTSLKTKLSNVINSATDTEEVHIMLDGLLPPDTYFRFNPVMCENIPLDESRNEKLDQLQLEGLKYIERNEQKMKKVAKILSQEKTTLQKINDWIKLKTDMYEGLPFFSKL
inactive: [1] 0.024 | [2] 0.031 | [3] 0.007 | [4] -0.006 | [5] 0.024

PDE12 (UniProt Q6L8Q7)
inactive: [1] -0.003 | [2] 0.059 | [3] 0.12 | [4] -0.05 | [5] -0.094

POLR1A (UniProt O95602)
inactive: [1] 0.049 | [2] -0.043 | [3] -0.044 | [4] 0.096 | [5] -0.015

PLCB3 (UniProt Q01970)
inactive: [1] -0.019 | [2] -0.015 | [3] 0 | [4] -0.048 | [5] -0.062

PI4K2B (UniProt Q8TCG2)
Sequence of UniProt Q8TCG2 (Q8TCG2 whole entry, looked up): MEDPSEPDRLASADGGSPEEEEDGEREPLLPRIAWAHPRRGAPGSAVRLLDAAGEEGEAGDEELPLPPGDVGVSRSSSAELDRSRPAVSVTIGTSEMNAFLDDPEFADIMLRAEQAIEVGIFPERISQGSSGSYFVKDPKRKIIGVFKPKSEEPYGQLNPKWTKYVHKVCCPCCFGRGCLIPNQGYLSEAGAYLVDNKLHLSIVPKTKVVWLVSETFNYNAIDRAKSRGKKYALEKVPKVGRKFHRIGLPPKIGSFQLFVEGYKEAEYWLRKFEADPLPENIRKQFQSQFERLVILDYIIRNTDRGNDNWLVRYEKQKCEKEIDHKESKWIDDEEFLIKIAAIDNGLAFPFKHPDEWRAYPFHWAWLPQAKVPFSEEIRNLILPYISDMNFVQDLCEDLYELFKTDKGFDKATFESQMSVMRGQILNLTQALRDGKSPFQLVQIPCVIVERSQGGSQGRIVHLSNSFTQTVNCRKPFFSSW
inactive: [1] 0.007 | [2] 0.031 | [3] 0.065 | [4] 0.024 | [5] -0.041

POLR2G (UniProt P62487)
inactive: [1] 0.082 | [2] 0.176 | [3] 0.001 | [4] 0.167 | [5] -0.016

QRICH1 (UniProt Q2TAL8)
inactive: [1] -0.029 | [2] -0.148 | [3] 0 | [4] -0.02 | [5] -0.016

POLA1 (UniProt P09884)
inactive: [1] -0.059 | [2] 0.105 | [3] 0.101 | [4] -0.012 | [5] 0

PRPSAP2 (UniProt O60256)
inactive: [1] 0.009 | [2] -0.026 | [3] -0.027 | [4] -0.012 | [5] 0

PLBD2 (UniProt Q8NHP8)
inactive: [1] 0.011 | [2] 0.01 | [3] 0.01 | [4] -0.006 | [5] 0.007

POLR3K (UniProt Q9Y2Y1)
Sequence of UniProt Q9Y2Y1 (Q9Y2Y1 whole entry, looked up): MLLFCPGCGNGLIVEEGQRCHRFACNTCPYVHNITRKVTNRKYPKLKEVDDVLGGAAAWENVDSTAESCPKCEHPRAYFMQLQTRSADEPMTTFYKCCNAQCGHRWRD
inactive: [1] -0.009 | [2] -0.008 | [3] -0.029 | [4] 0.021 | [5] 0.056

PSMD9 (UniProt O00233)
Sequence of UniProt O00233 (O00233 whole entry, looked up): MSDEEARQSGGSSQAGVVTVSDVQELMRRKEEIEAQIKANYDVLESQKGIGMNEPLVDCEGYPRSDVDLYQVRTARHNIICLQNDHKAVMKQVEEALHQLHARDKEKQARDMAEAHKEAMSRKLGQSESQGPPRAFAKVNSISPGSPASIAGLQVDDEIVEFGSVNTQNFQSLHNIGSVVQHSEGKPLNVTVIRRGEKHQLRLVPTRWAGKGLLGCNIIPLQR
inactive: [1] 0.014 | [2] 0.017 | [3] -0.004 | [4] 0.007 | [5] 0.016

PLSCR1 (UniProt O15162)
inactive: [1] 0.017 | [2] 0.036 | [3] -0.016 | [4] -0.051 | [5] 0.055

PSMD5 (UniProt Q16401)
inactive: [1] 0 | [2] 0.028 | [3] 0.006 | [4] -0.006 | [5] -0.001

PPT1 (UniProt P50897)
inactive: [1] 0.047 | [2] 0.021 | [3] 0 | [4] -0.003 | [5] -0.003

PMPCB (UniProt O75439)
inactive: [1] 0.005 | [2] 0.111 | [3] 0.01 | [4] 0.012 | [5] -0.053

PIK3CB (UniProt P42338)
inactive: [1] -0.068 | [2] 0.014 | [4] -0.01 | [5] 0.005
active: [3] 0.213

PRPF38A (UniProt Q8NAV1)
inactive: [1] 0.014 | [2] -0.011 | [3] 0.024 | [4] 0.007 | [5] 0.015

PKN2 (UniProt Q16513)
inactive: [1] -0.075 | [2] 0.103 | [3] 0.066 | [4] 0.029 | [5] 0.044

PHLDB1 isoform 2 (UniProt Q86UU1)
Sequence of UniProt Q86UU1 (Q86UU1 whole entry, looked up): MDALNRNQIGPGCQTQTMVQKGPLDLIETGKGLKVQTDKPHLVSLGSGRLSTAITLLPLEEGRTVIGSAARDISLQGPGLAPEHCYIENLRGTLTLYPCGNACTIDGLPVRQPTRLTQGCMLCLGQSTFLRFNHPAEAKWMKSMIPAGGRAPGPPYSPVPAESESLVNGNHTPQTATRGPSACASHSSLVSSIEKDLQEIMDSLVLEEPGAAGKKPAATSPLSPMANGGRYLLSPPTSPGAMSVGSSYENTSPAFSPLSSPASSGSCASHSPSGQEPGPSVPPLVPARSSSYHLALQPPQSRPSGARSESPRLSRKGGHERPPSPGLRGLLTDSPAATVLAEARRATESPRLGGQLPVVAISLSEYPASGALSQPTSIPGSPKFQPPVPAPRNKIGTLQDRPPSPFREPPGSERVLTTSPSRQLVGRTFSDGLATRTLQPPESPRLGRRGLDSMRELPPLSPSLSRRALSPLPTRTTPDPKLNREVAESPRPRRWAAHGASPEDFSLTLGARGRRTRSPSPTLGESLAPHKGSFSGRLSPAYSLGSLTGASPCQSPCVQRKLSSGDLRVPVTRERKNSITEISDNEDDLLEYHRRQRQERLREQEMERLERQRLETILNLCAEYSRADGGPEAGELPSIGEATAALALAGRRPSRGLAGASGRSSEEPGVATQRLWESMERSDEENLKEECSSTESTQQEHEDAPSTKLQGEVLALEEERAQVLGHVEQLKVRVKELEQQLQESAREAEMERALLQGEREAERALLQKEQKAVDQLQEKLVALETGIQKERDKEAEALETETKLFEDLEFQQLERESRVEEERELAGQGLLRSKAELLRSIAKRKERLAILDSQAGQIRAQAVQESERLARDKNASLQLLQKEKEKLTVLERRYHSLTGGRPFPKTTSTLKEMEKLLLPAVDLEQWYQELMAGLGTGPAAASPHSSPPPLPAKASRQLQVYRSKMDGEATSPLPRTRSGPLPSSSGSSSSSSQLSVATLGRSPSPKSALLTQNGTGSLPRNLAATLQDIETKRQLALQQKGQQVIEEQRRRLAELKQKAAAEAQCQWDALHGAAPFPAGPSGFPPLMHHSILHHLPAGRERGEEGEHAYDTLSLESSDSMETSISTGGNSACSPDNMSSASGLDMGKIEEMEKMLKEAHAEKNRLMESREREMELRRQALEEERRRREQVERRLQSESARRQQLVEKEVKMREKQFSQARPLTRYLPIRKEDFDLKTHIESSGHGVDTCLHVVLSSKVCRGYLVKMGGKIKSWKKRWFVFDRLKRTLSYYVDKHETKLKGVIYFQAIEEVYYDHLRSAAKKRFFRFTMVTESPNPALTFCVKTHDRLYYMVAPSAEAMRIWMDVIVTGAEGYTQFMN
inactive: [1] -0.006 | [2] 0.073 | [3] 0.081 | [4] 0.008 | [5] 0.002

PRPF31 (UniProt Q8WWY3)
inactive: [1] -0.07 | [2] 0.028 | [3] 0.174 | [4] -0.087 | [5] 0.005

PGGT1B (UniProt P53609)
inactive: [1] 0.025 | [2] 0.066 | [3] 0.051 | [4] -0.018 | [5] -0.004

PDCD2L (UniProt Q9BRP1)
inactive: [1] -0.031 | [2] 0.055 | [3] 0.109 | [4] 0.021 | [5] 0.091

PITRM1 isoform 2 (UniProt Q5JRX3)
inactive: [1] 0.064 | [2] -0.08 | [3] 0.048 | [4] -0.083 | [5] 0

PLIN2 (UniProt Q99541)
inactive: [1] -0.063 | [2] -0.006 | [3] 0.093 | [4] 0.004 | [5] 0.015
